{"source": "paper PMC12136788", "binders": {"B1": {"name": "12329608_12331292_3055_3pUTR_ENSMUSG00000032625_ENSMUST00000046121|mouse|control|control (ssRNA)", "RNA": "GGGAGUUCUACAGUCCGACGAUCGAGGGUACAAAUGAGAGUUUUUACAUUUUUCCUUCUUUUUACUUUUCCCAACAAUAGCACGCUUUCUGGUCCUAACUGCACCGCAGUCUCCGUUGCAUGAAGAAAACUUGGACCAGCUGGCAACAGAGGAUUGAGCAUCA"}, "B2": {"name": "chr7:28421298:28421299:+_ENSMUSG00000004056_ENSMUST00000051356|mus_hu|FALSE|FALSE (ssRNA)", "RNA": "GGGAGUUCUACAGUCCGACGAUCCAUCAUCUCGUACAUGACCACACCCAGCCCCCACCAGUCCACGGCCCGGCCAUAGUCAUUGUCCUCCAGCACCUCAGGCGCCAGGUACUCCGGGGUCCCACAGAAGGUUUUCAUGGUGGCCAACAGAGGAUUGAGCAUCA"}, "B3": {"name": "chr7:151048522:151048523:+_ENSG00000013374_ENST00000566856|hu_mus|hu_hu_hu_mus_True|48_108 (ssRNA)", "RNA": "GGGAGUUCUACAGUCCGACGAUCCUGCUUCUUAUUUAUUACGAUCUUGAUGUAAUUUUCUUGAAAUCCGAAAGUUUCAGCUAUUUGGGACCUCAGUUCUCUACCAGUGACAUGCAAGCGGGUCUCCAACAAGCUUUUCUUAUCCAACAGAGGAUUGAGCAUCA"}, "B4": {"name": "chr7:52357369:52357370:-_ENSMUSG00000003420_ENSMUST00000003512|mus_hu|FALSE|FALSE (ssRNA)", "RNA": "GGGAGUUCUACAGUCCGACGAUCGUGCUCCCGCAGGCGGUGCGGGCAGGAGAAUAGCAGGAAGGUGAGCUCCUUGUUGGCCGCCUUGUCCUGCUGCUGCCACCGCUGACUGAUAGCCAGGGCCUCGGGCCAGUCCCCACCCCACAACAGAGGAUUGAGCAUCA"}, "B5": {"name": "chr5:132440482:132440483:+_ENSG00000170606_ENST00000304858|hu_hu|FALSE|FALSE (ssRNA)", "RNA": "GGGAGUUCUACAGUCCGACGAUCUUAAAGCAUAAUUAGAGCUCCUGCCAUGUAAGUCAUAAUGAAAAGUCUGCUGGAUAGCUAGAGCUGUAGCUAUAGCUCAACUUUCCAAAACAAACUUAUUCUUGUAGACACAUGGUUAAACAACAGAGGAUUGAGCAUCA"}, "B6": {"name": "chr8:101271117:101271118:-_ENSG00000034677_ENST00000519449|hu_mus|motif|central (ssRNA)", "RNA": "GGGAGUUCUACAGUCCGACGAUCGCAAUCACUGGAGCCGUGACUACAGGACGUUCUCAUGCUUUCUAAGUCUGAGCAGCGGAAUUCAGAAAAAUGACUGGAGUGGGAAUCUGCUACAGACGGCAUGCUGUCACUGAGGGAUGGCAACAGAGGAUUGAGCAUCA"}, "B7": {"name": "46683936_46684056_841_CDS_ENSMUSG00000033319_ENSMUST00000036226|mouse|control|control (ssRNA)", "RNA": "GGGAGUUCUACAGUCCGACGAUCUCGAAGAGGAGUUGAGUUGGUUAAAGUCGUGUUGUUGACAGAUGCUCCGUGAUUUAACAAAGACUGGACAACCUUCAGAUGUCCUGCUGCAGAAGCGGCCCAUAAAGGGGGGGCCCCCUCCAACAGAGGAUUGAGCAUCA"}, "B8": {"name": "chr22:36164377:36164378:-_ENSG00000100320_ENST00000405409|hu_mus|FALSE|FALSE (ssRNA)", "RNA": "GGGAGUUCUACAGUCCGACGAUCACGGCCCUCUACCACGGUGCCGUGCAAUUUCUCCCUGGCCCUGUCUGCAUCAGCACUAUUCUCGAAAGUUACGAACCCGAAUCCCUUGGAGCCGCGCUCAUUAAAGAUUAUUUCCACAUCCAACAGAGGAUUGAGCAUCA"}, "B9": {"name": "chr17:3572670:3572671:+_ENSG00000127774_ENST00000248378|hu_hu|FALSE|FALSE (ssRNA)", "RNA": "GGGAGUUCUACAGUCCGACGAUCGUAGGUGAAGAGGCCCCCGAUGAGGCCUCCUGUAAAGAGAGGUCUCCGUGAUUUGAAAUAUUUGUUCCACCUCCUUCCCGCCUUGAGAAUGAGGAGCAGGGAGAGCAGGACGGAGGCGAGCAACAGAGGAUUGAGCAUCA"}, "B10": {"name": "chr2:47387770:47387771:-_ENSG00000143933_ENST00000272298|hu_mus|hu_hu_hu_mus_True|1_38 (ssRNA)", "RNA": "GGGAGUUCUACAGUCCGACGAUCAAGGUUUAAGGACAAUGACAGUAAGAUAAGGGAAGAAAACAUGGAGGAAUGAAGUCCUAAUUACUAUACAUGCAUAUUUUUUUACAGUAGGGGGGGGGAACCUUUUACAGAUAUUACAAACAACAGAGGAUUGAGCAUCA"}, "B11": {"name": "chr9:35286173:35286174:+_ENSMUSG00000038119_ENSMUST00000042842|mus_mus|FALSE|FALSE (ssRNA)", "RNA": "GGGAGUUCUACAGUCCGACGAUCAGUAUUAUUGUUACUUGAUGGAACAUACGUCCAUUUCAGCAUGAUCUGAGUGUCGCUAACAGCCUCUGUGUAUGCGAUGUGAGGUCCAGUUAUUGGGCGAUUGGAAAAACGAUUUGGGAACAACAGAGGAUUGAGCAUCA"}, "B12": {"name": "chrX:98862621:98862622:+_ENSMUSG00000034160_ENSMUST00000044475|mus_hu|mus_mus_mus_hu_False|58_88 (ssRNA)", "RNA": "GGGAGUUCUACAGUCCGACGAUCCUGCAUCUCCUUUAGAGUGUUUCCCAUAUUGGAGUAGGCAUCAGCAAAGGUAGGACUAAUUCGAAUAGCCUCCUUAUAAUGCAUCAGAGCUUCCUGCAGUUUUCCCUGCUGCUGCAGUACCAACAGAGGAUUGAGCAUCA"}, "B13": {"name": "chr2:32089778:32089779:+_ENSMUSG00000039262_ENSMUST00000036691|mus_hu|FALSE|FALSE (ssRNA)", "RNA": "GGGAGUUCUACAGUCCGACGAUCUAAACAAGCUGCACAUUACACCUCUAGCCAUCGUCUGCCCUUUCAAAUAUCUGGUCUACAUGGAAAGACAAAGAGGAAAGGCCAAAACAUAAACAAAAGGAAACAAAAACAAAACACAACCAACAGAGGAUUGAGCAUCA"}, "B14": {"name": "chr5:28742860:28742861:+_ENSMUSG00000048271_ENSMUST00000114884|mus_mus|FALSE|FALSE (ssRNA)", "RNA": "GGGAGUUCUACAGUCCGACGAUCAGAAUCUCUUGAAAAAGAAAAGGUGAGAUUUCCUCCUCAAGAAGAGUAUCAAUAUAAUAAGGAUUUAACAAAUGUGGCCAAGCCAAGGGCAGCAUAAGGUUAUGUUCAGGUAAGCAGCUGCAACAGAGGAUUGAGCAUCA"}, "B15": {"name": "chr3:49066234:49066235:-_ENSG00000178035_ENST00000326739|hu_hu|FALSE|FALSE (ssRNA)", "RNA": "GGGAGUUCUACAGUCCGACGAUCAGAAGUCAGGUCCACCUGGUCUGCAGUGAAGUCGAUGUACCCAGGGAGAAUGAGAAAGUCAUUGUAGGUGAGGCCGUCUCCGCAGUUGAAGAGCUGCUGUGCUGUGAGUCCGUCGUCUGGCAACAGAGGAUUGAGCAUCA"}, "B16": {"name": "chr8:87366250:87366251:-_ENSMUSG00000003814_ENSMUST00000003912|mus_mus|FALSE|FALSE (ssRNA)", "RNA": "GGGAGUUCUACAGUCCGACGAUCGAGCAGAUGAAAUCUCAAGCCUAGGGCUUCUCCUCUACACCCCUGUUCCUAGAGUUGGAGGGUAGUGACCAAAAGAUGGAGAAAGGGAGGGACAGAAGGAAAAGAUGUUGAUUCAAAAAUCAACAGAGGAUUGAGCAUCA"}, "B17": {"name": "chr7:75932113:75932114:+_ENSG00000106211_ENST00000248553|hu_hu|hu_hu_hu_mus_False|28_98 (ssRNA)", "RNA": "GGGAGUUCUACAGUCCGACGAUCCUGCGACCACUCAUCCGGCAGCCGGGGCACCCCGAAAGCUUGAUCGAAGAGGCGGCUGUGUGCAGGGUACCAGUCCCGGAAUGCCCAGCUGGGCGGGCUCCGCAGCAGCGAGAAGGGCACCAACAGAGGAUUGAGCAUCA"}, "B18": {"name": "chr4:88367131:88367132:-_ENSMUSG00000070923_ENSMUST00000094993|mus_hu|motif|central (ssRNA)", "RNA": "GGGAGUUCUACAGUCCGACGAUCUUGGUAAUUGCUAGCUUCCAAAAGCAAAUUCACGCAGGUAUUGUCUGUUCUCAUGAAAUCGGCUGUCUGCACGUAAUUGAUGAGAUCCUGUGGUGUCAUCAGUGGAAAUCGAAUAUUCUUCAACAGAGGAUUGAGCAUCA"}, "B19": {"name": "chr8:104447970:104447971:+_ENSG00000164934_ENST00000297579|hu_hu|hu_hu_hu_mus_False|48_108 (ssRNA)", "RNA": "GGGAGUUCUACAGUCCGACGAUCAUAUACCUCCCUGCUUCGGCUCUUGUCCACAGGAAAGAUUCUAAUAGACUUAUCAAAGCUGGCAGACACAAACUCCUUCCCAGUGGGAGAGUAGUCCACAUCAAGUACUGCAGACACGUGCAACAGAGGAUUGAGCAUCA"}, "B20": {"name": "31532532_31534450_220_CDS_ENSG00000082213_ENST00000325366|human|control|control (ssRNA)", "RNA": "GGGAGUUCUACAGUCCGACGAUCGAAAUGUAAAAAACUUACAUUACUGGCAGGAAGAUGCUUUGAGCCUAUGGCCCGGUAUAUAAAGGGUAGAACCUCCUGAUGAUCCUCCACCACCCACACUGGGAGCUUGGGGUAACGCCGCAACAGAGGAUUGAGCAUCA"}, "B21": {"name": "chr6:117881578:117881579:-_ENSG00000047932_ENST00000052569|hu_hu|motif|central (ssRNA)", "RNA": "GGGAGUUCUACAGUCCGACGAUCUUUAAUGUAGAAGAUGCCAUCUUUAUUUACAGGCUAAUAAAAAAAUAUUAAACUCAACGGGAUAUAAUACAUUAUCAUAAAUGCAAUAGAUUUGAGGCCAACCAUAAGUGUAAGACUGGACAACAGAGGAUUGAGCAUCA"}, "B22": {"name": "chr3:144353948:144353949:-_ENSMUSG00000037062_ENSMUST00000163279|mus_hu|FALSE|FALSE (ssRNA)", "RNA": "GGGAGUUCUACAGUCCGACGAUCACCAAACAACUCUGAAAAUAACCCAUCAAAACAUAAUAUUAAAAUCAUUUGAUUUCUGUUGGAAAACCAGGUAAACAUAGUUUAAAUGCGUUUUUGUCUAUGAAAGCAUUCAGAAAAUUCCAACAGAGGAUUGAGCAUCA"}}, "note": "Whole data set: some 24,000 sequences, median “enrichment r” near 0.99, cut for the highest 2% near 3.7. The list is a sample of the results.", "data": [{"molecular_target": "T1, UNK ZnF1-3 (human, UniProt Q9C0B0 31-174)", "T1 sequence": "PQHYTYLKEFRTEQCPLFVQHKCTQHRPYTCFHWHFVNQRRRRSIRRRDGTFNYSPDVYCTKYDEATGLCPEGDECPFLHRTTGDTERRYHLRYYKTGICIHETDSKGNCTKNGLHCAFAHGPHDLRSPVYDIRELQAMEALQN", "test": "nsRBNS (natural sequence RNA bind-n-seq); RBNS binding buffer (assumed for nsRBNS): 25 mM Tris pH 7.5, 150 mM KCl, 3 mM MgCl2, 0.01% Triton X-100, 500 ug/ml BSA, 20 U/ml SUPERase-In, 4 C; UNK is unkempt and MSI1 is Musashi-1; names of the RNAs are library labels; protein concentration not given here; high values mean tight binding", "units": {"binding signal": "enrichment R"}, "values": [{"binder": "B1", "binding signal": 0.4}, {"binder": "B2", "binding signal": 1.8}, {"binder": "B3", "binding signal": 0.712}, {"binder": "B4", "binding signal": 0.754}, {"binder": "B5", "binding signal": 0.424}, {"binder": "B6", "binding signal": 1.45}, {"binder": "B7", "binding signal": 1.3}, {"binder": "B8", "binding signal": 1.19}, {"binder": "B9", "binding signal": 1.1}, {"binder": "B10", "binding signal": 2.41}, {"binder": "B11", "binding signal": 0.899}, {"binder": "B12", "binding signal": 0.89}, {"binder": "B13", "binding signal": 2.59}, {"binder": "B14", "binding signal": 1.72}, {"binder": "B15", "binding signal": 1.62}, {"binder": "B16", "binding signal": 1.61}, {"binder": "B17", "binding signal": 0.901}, {"binder": "B18", "binding signal": 0.896}, {"binder": "B19", "binding signal": 1}, {"binder": "B20", "binding signal": 0.807}, {"binder": "B21", "binding signal": 1.5}, {"binder": "B22", "binding signal": 0.744}]}]}
